The supplement of paper PMC12645437, “Orthogonal IMiD-Degron Pairs Induce Selective Protein Degradation in Cells” (ACS Chemical Biology, 2025)
The full ranking holds about 8,300 sequences; the median of “log2 fold change of degron read counts, EGFP-low vs EGFP+ sorted cells (limma voom), compound-induced degradation” is about -1.1, and the highest 2% start at about 3.2. The entries come from a sample that favours the highest values as a whole.

Target: T1, CRBN, Q96SW2
T1 chain: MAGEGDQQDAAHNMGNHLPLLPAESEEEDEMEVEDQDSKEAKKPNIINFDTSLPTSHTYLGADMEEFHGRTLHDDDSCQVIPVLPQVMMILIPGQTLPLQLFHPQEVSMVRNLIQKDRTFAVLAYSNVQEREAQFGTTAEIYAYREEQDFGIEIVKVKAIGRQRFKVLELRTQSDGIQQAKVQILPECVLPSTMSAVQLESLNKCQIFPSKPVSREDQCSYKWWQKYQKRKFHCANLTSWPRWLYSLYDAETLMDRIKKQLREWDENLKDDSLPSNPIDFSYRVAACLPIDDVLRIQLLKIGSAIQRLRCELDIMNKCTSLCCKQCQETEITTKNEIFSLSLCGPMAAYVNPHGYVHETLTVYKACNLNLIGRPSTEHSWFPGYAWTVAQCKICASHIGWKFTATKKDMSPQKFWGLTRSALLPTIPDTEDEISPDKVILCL
Test: log2 fold change of degron read counts, EGFP-low vs EGFP+ sorted cells (limma voom), compound-induced degradation; higher = more compound-induced degradation of the degron-EGFP fusion; degrons are variants of IKZF1/3 zinc finger 2; compound dose not given here
Conditions: Jurkat, 18 h

[1] = compound: compound 19 (5-tert-butyl-thalidomide)
[2] = compound: compound 22 (5-morpholino-thalidomide)
[3] = compound: compound 33 (diphenyl IMiD analogue)
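Also: pooled lentiviral library of zinc finger degron-EGFP fusions in mCherry-positive Jurkat cells, FACS-sorted after compound exposure, with degron abundance counted by next-generation sequencing.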

B1: 46F_47N_49D_50V_52G_53A_54H_55F_67L_, Q9UKT9 (peptide)
chain: FNCDVCGAHFTQKGNLLRHIKL
log2 fold change of degron read counts [1]: -0.166 | log2 fold change of degron read counts [2]: -1.87 | log2 fold change of degron read counts [3]: -1.95 | log2 fold change of degron read counts (compound: thalidomide): -2.36

B2: 46F_47L_49P_50Q_52G_53A_54P_55F_67L_, Q9UKT9 (peptide)
chain: FLCPQCGAPFTQKGNLLRHIKL
log2 fold change of degron read counts [1]: -1.51 | log2 fold change of degron read counts [2]: -0.398 | log2 fold change of degron read counts [3]: 0.89 | log2 fold change of degron read counts (compound: thalidomide): 0.718

B3: 46L_47R_49N_50Q_52G_53F_54V_55C_67L_, Q9UKT9 (peptide)
chain: LRCNQCGFVCTQKGNLLRHIKL
log2 fold change of degron read counts [1]: -1.27 | log2 fold change of degron read counts [2]: -2.74 | log2 fold change of degron read counts [3]: -1.29 | log2 fold change of degron read counts (compound: thalidomide): -1.39

B4: 46F_47G_49E_50I_52G_53A_54F_55F_67L_, Q9UKT9 (peptide)
chain: FGCEICGAFFTQKGNLLRHIKL
log2 fold change of degron read counts [1]: 2.48 | log2 fold change of degron read counts [2]: 1.05 | log2 fold change of degron read counts [3]: 2.58 | log2 fold change of degron read counts (compound: thalidomide): 0.0705

B5: 46F_47E_49P_50V_52G_53A_54D_55F_67L_, Q9UKT9 (peptide)
chain: FECPVCGADFTQKGNLLRHIKL
log2 fold change of degron read counts [1]: -1.59 | log2 fold change of degron read counts [2]: -1.56 | log2 fold change of degron read counts [3]: 2.05 | log2 fold change of degron read counts (compound: thalidomide): 2.24

B6: 46F_47R_49E_50V_52G_53A_54Q_55F_67L_, Q9UKT9 (peptide)
chain: FRCEVCGAQFTQKGNLLRHIKL
log2 fold change of degron read counts [1]: 0.18 | log2 fold change of degron read counts [2]: 0.339 | log2 fold change of degron read counts [3]: 1.48 | log2 fold change of degron read counts (compound: thalidomide): 1.56

B7: 46F_47D_49E_50V_52G_53A_54Q_55F_67L_, Q9UKT9 (peptide)
chain: FDCEVCGAQFTQKGNLLRHIKL
log2 fold change of degron read counts [1]: 1.45 | log2 fold change of degron read counts [2]: 0.572 | log2 fold change of degron read counts [3]: -0.0193 | log2 fold change of degron read counts (compound: thalidomide): 1.19

B8: 46F_47V_49E_50V_52G_53A_54Q_55F_67L_, Q9UKT9 (peptide)
chain: FVCEVCGAQFTQKGNLLRHIKL
log2 fold change of degron read counts [1]: 0.146 | log2 fold change of degron read counts [2]: 2.74 | log2 fold change of degron read counts [3]: 2.92 | log2 fold change of degron read counts (compound: thalidomide): 2.99

B9: 46F_47N_49E_50V_52G_53A_54Q_55F_67L_, Q9UKT9 (peptide)
chain: FNCEVCGAQFTQKGNLLRHIKL
log2 fold change of degron read counts [1]: 2.48 | log2 fold change of degron read counts [2]: 1.07 | log2 fold change of degron read counts [3]: 0.414 | log2 fold change of degron read counts (compound: thalidomide): 0.334

B10: 46F_47I_49E_50V_52G_53A_54Q_55F_67L_, Q9UKT9 (peptide)
chain: FICEVCGAQFTQKGNLLRHIKL
log2 fold change of degron read counts [1]: -0.278 | log2 fold change of degron read counts [2]: 2.8 | log2 fold change of degron read counts [3]: 2.99 | log2 fold change of degron read counts (compound: thalidomide): 2.69

B11: 46F_47S_49E_50V_52G_53A_54Q_55F_67L_, Q9UKT9 (peptide)
chain: FSCEVCGAQFTQKGNLLRHIKL
log2 fold change of degron read counts [1]: 2.77 | log2 fold change of degron read counts [2]: 2.35 | log2 fold change of degron read counts [3]: 1.32 | log2 fold change of degron read counts (compound: thalidomide): 1.33

B12: 46F_47W_49E_50V_52G_53A_54Q_55F_67L_, Q9UKT9 (peptide)
chain: FWCEVCGAQFTQKGNLLRHIKL
log2 fold change of degron read counts [1]: 3.44 | log2 fold change of degron read counts [2]: 3.79 | log2 fold change of degron read counts [3]: 2.82 | log2 fold change of degron read counts (compound: thalidomide): 2.03

B13: 46F_47Q_49E_50V_52G_53A_54Q_55F_67L_, Q9UKT9 (peptide)
chain: FQCEVCGAQFTQKGNLLRHIKL
log2 fold change of degron read counts [1]: 0.659 | log2 fold change of degron read counts [2]: 2.56 | log2 fold change of degron read counts [3]: 2.21 | log2 fold change of degron read counts (compound: thalidomide): 3.77

B14: 46F_47A_49E_50V_52G_53A_54Q_55F_67L_, Q9UKT9 (peptide)
chain: FACEVCGAQFTQKGNLLRHIKL
log2 fold change of degron read counts [1]: 3.49 | log2 fold change of degron read counts [2]: 2.06 | log2 fold change of degron read counts [3]: 0.981 | log2 fold change of degron read counts (compound: thalidomide): 0.73

B15: 46F_47Y_49E_50V_52G_53A_54Q_55F_67L_, Q9UKT9 (peptide)
chain: FYCEVCGAQFTQKGNLLRHIKL
log2 fold change of degron read counts [1]: 3.53 | log2 fold change of degron read counts [2]: 3.57 | log2 fold change of degron read counts [3]: 2.99 | log2 fold change of degron read counts (compound: thalidomide): 1.94

B16: 46F_47H_49E_50V_52G_53A_54Q_55F_67L_, Q9UKT9 (peptide)
chain: FHCEVCGAQFTQKGNLLRHIKL
log2 fold change of degron read counts [1]: 1.71 | log2 fold change of degron read counts [2]: 2.6 | log2 fold change of degron read counts [3]: 1.97 | log2 fold change of degron read counts (compound: thalidomide): 0.794

B17: 46F_47E_49E_50V_52G_53A_54Q_55F_67L_, Q9UKT9 (peptide)
chain: FECEVCGAQFTQKGNLLRHIKL
log2 fold change of degron read counts [1]: -0.548 | log2 fold change of degron read counts [2]: -1.16 | log2 fold change of degron read counts [3]: 1.28 | log2 fold change of degron read counts (compound: thalidomide): 2.29

B18: 46F_47T_49N_50Q_52G_53A_54L_55F_67L_, Q9UKT9 (peptide)
chain: FTCNQCGALFTQKGNLLRHIKL
log2 fold change of degron read counts [1]: -2.64 | log2 fold change of degron read counts [2]: -2.95 | log2 fold change of degron read counts [3]: -1.35 | log2 fold change of degron read counts (compound: thalidomide): -2.16
